The text below walks through data of PubChem BioAssay AID1224858 (National Center for Advancing Translational Sciences (NCATS), 2016).

SMILES strings stand for the structures. Results filed as inconclusive are left out. Active and inactive are the calls of the source. Calls follow the shape of the dose curve; as a rule, active = well fitted inhibition curve with a large enough effect; inconclusive = small, poorly fitted or top-dose-only effect; inactive = no such curve, though single readings can be large or run the other way.

The assay can be described thus: Confirmation assay for measurement of the activity of small molecule inhibitors on Zika virus induced Caspase-3 activity in human astrocytes. The settings on record: ZIKV-induced caspase-3/7 luminescence, 6 h; series mostly up to 46.1 µM. In short, it runs like this:
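Percent inhibition was derived from Caspase-Glo 3/7 luminescence, scaled between uninfected cells and ZIKV-infected cells. Astrocytes got compound 1 h before 2 FFU/cell ZIKV, then 6 h infection at 37 C.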
`Oc1cc(O)cc(/C=C/c2ccc(O)c(O)c2)c1`: the Potency was 6.9 µM (active).

With `Cc1[nH]c(C=C2C(=O)Nc3ccccc32)c(C)c1CCC(=O)O`, the Potency result is “inactive”.

In the case of `Nc1ncnc2c1ncn2[C@@H]1O[C@@H](CO)[C@H](O)[C@H]1O`, the Potency result is “inactive”.

`CCN(CC)c1ccc(C(=C2C=CC(=[N+](CC)CC)C=C2)c2cc(S(=O)(=O)O)ccc2S(=O)(=O)[O-])cc1`: the Potency is 7.74 µM (active).

With `COc1ccc(-c2coc3cc(O)ccc3c2=O)cc1`, the Potency was 15.5 µM (active).

Take `NC(N)=NN=C(/C=C/c1ccc([N+](=O)[O-])o1)/C=C/c1ccc([N+](=O)[O-])o1`: the Potency result was “inactive”.

Turning to `Oc1ccc(/C=C/c2cc(O)cc(O)c2)cc1`, the Potency is 15.5 µM (active).

`O=C(Nc1ccc(OC(F)(F)F)cc1)c1sccc1NCc1ccnc2ccccc12`: the Potency was 7.74 µM (active).

For `COCCn1c2c([n+](Cc3cnccn3)c1C)C(=O)c1ccccc1C2=O`, the Potency was 5.48 µM (active).

As for `CC[C@]1(O)C[C@H]2CN(CCc3c([nH]c4ccccc34)[C@@](C(=O)OC)(c3cc4c(cc3OC)N(C=O)[C@H]3[C@@](O)(C(=O)OC)[C@H](OC(C)=O)[C@]5(CC)C=CCN6CC[C@]43[C@@H]65)C2)C1`, the Potency result was “inactive”.

Consider `CC(=NNC(=S)N1CCC1)c1ccccn1`, for which the Potency entry was “inactive”.

In the case of `c1ccc2[nH]c(-c3cscn3)nc2c1`, the Potency was 9.75 µM (active).

As to `N#C/C(=C\c1ccc(O)c(O)c1)C(=O)Nc1ccccc1`, the Potency is 21.8 µM (active).

With `Nc1ccc(-c2ccc3ccccc3n2)cc1`, the Potency was 4.35 µM (active).

As for `CCCCCCCC/C=C/C(=O)O`, the Potency entry is “inactive”.

In the case of `CCC(C(=O)O)c1ccc(N2Cc3ccccc3C2=O)cc1` (stereo unspecified), the Potency was 6.9 µM (active).
